In PubChem BioAssay (NCI):
This is part of a sample that, as a whole, favours compounds with a hit. Of some 83,000 tested, about 20% had one in any assay.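 Treatment: one concentration, 48 hours, 96-well format. Scoring: percent growth, with anything below 10 considered active.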 Activity calls are given as the source filed them.

Test system: HL-60(TB) leukemia
Assay: NCI-60 one-dose screen, 48 h (100 = growth as untreated, 0 = no growth, -100 = all killed)
Settings: 10 µM unless noted

SMILES | growth
Nc1nc2c(F)c(F)c(F)c(F)c2s1 | 110% (inactive)
COCOc1cc2oc(C(=O)N[C@@H](Cc3ccccc3)C(O)C(=O)NCc3ccccc3)c(C)c(=O)c2cc1OCOC (some centres not stated) | 96.5% (inactive)
Nc1nc(Nc2ccccc2)nn1Cc1c(Cl)cccc1Cl | 30% (inactive)
COc1ccc(Cn2cc(C#N)c(N)c2C(C)=O)c(OC)c1 | 99% (inactive)
O=c1oc2ccc(-c3ccc(F)cc3F)cc2c(=O)n1-c1ccc(F)cc1 | -40.6% (active)
CC(=O)Oc1ccccc1C(=O)Oc1ccc(C(=O)/C=C/c2ccncc2)cc1 | 3.04% (active)
CC1=N/C(=C\c2ccc(N(C)C)cc2)C(=O)N1CCc1ccc(S(N)(=O)=O)cc1 | 102% (inactive)
